Compounds without any hit were thinned out: in the full panel of roughly 83,000, 20% have a hit.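 Percent growth is the endpoint: 0 to 100 indicates growth inhibition (40 means 60% inhibition), 0 means no net growth, and negative values indicate cell death.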 Values without a mark were called inactive. Active and inactive are the calls of the source. How the source made its calls: active means growth percent below 10; inactive means the rest.

This note sets out measurements from PubChem BioAssay (NCI).

Some test systems named below: DU-145 prostate; K-562 leukemia; MALME-3M melanoma; MDA-MB-231 breast; RXF 393 renal; SF-268 CNS; SF-295 CNS; SF-539 CNS; UACC-257 melanoma; M14 melanoma.
What all share (assay): NCI-60 one-dose screen, 48 h (100 = growth as untreated, 0 = no growth, -100 = all killed)
Common to all, as to details: 10 µM unless noted

Turning to `COc1ccc2[nH]c3nc4cnccc4cc3c2c1`, the growth in the experiment on DU-145 prostate is 101%; in the experiment with K-562 leukemia it was 111%; in the experiment on MALME-3M melanoma, 108%; with MDA-MB-231 breast, 109%; in the experiment on RXF 393 renal, 123%; in the experiment with SF-268 CNS it was 106%. Besides, the growth with SF-295 CNS was 114%; with SF-539 CNS, 102%; in the experiment on UACC-257 melanoma, 122%; with M14 melanoma, 102%.

Turning to `CCOC(=O)NC(Cc1ccccc1)c1ccccc1` (stereo not given), the growth in the experiment with DU-145 prostate is 110%; with K-562 leukemia it was 91%; with MALME-3M melanoma, 110%; with MDA-MB-231 breast, 97.8%; with RXF 393 renal, 112%; with SF-268 CNS it was 111%. Further, the growth in the experiment with SF-295 CNS is 106%; in the experiment on SF-539 CNS it was 98.6%; in the experiment on UACC-257 melanoma, 108%; in the experiment with M14 melanoma it was 95.8%.

As for `COc1ccc(C(=O)c2cc(OC)c(C)c(OC)c2)cc1OC(=O)CCl`, the growth in the experiment on DU-145 prostate is 12.7%; in the experiment on K-562 leukemia, 9.2% (active); in the experiment on MALME-3M melanoma, 69.2%; in the experiment on MDA-MB-231 breast, 30.3%; in the experiment with RXF 393 renal, 18.4%; in the experiment on SF-268 CNS, 44.9%. In addition, the growth with SF-295 CNS is 17.6%; with SF-539 CNS, -7.95% (active); in the experiment with UACC-257 melanoma, 60.3%; in the experiment with M14 melanoma, 6% (active).

Consider `O=C(NC[C@H](O)CN1CCc2ccccc2C1)c1cc(NC2COC2)ncn1`, for which the growth was 103% with DU-145 prostate; 108% with K-562 leukemia; 93.3% in the experiment on MALME-3M melanoma; 94.6% with MDA-MB-231 breast; 114% in the experiment with RXF 393 renal; 86% with SF-268 CNS. Further, the growth in the experiment with SF-295 CNS was 97.7%; in the experiment on SF-539 CNS it was 97.4%; with UACC-257 melanoma it was 116%; with M14 melanoma, 92.4%.

Take `O=C1CC23OC4ON=C(Br)C4C2C(O)c2ccccc2N13` (stereo not given): the growth is 105% in the experiment with DU-145 prostate; 110% in the experiment with K-562 leukemia; 79.9% in the experiment with MALME-3M melanoma; 98.8% with MDA-MB-231 breast; 115% in the experiment with RXF 393 renal; 95.1% in the experiment with SF-268 CNS. For the same compound, the growth was 109% in the experiment with SF-295 CNS, 107% in the experiment on SF-539 CNS, 103% in the experiment with UACC-257 melanoma and 92.4% with M14 melanoma.

Turning to `CCN1CCC[C@H]1c1cc(O)c2c(c1OC)C[C@H]1C[C@H]3[C@H](N)C(=O)C(C(N)=O)=C(O)[C@@]3(O)C(=O)C1=C2O`, the growth in the experiment on DU-145 prostate was 1.87% (active); in the experiment on K-562 leukemia, 3.76% (active); with MALME-3M melanoma, -16.5% (active); in the experiment with MDA-MB-231 breast, -6.79% (active); with RXF 393 renal it was -40.4% (active); in the experiment on SF-268 CNS, 2.64% (active). Further, the growth in the experiment with SF-295 CNS was 0.93% (active); in the experiment with SF-539 CNS, -21% (active); in the experiment with UACC-257 melanoma it was -14.1% (active); in the experiment with M14 melanoma, -38.8% (active).

In the case of `COc1ccc(Sc2[nH]c(C(C)=O)c3ccccc23)cc1`, the growth was 89.4% in the experiment on DU-145 prostate; 11.9% in the experiment on K-562 leukemia; 74% with MALME-3M melanoma; 83.3% in the experiment with MDA-MB-231 breast; 69.1% with RXF 393 renal; 73.2% in the experiment with SF-268 CNS. In addition, the growth was 93.4% with SF-295 CNS, 72.2% in the experiment with SF-539 CNS, 84.1% in the experiment with UACC-257 melanoma and 62.3% in the experiment on M14 melanoma.

As for `C#C[C@@]1(O)[C@@H](CO)O[C@@H](n2cc(F)c3c(N)ncnc32)[C@@H]1O`, the growth with DU-145 prostate is 2.84% (active); with K-562 leukemia, 9.21% (active); in the experiment on MALME-3M melanoma it was -30.2% (active); in the experiment with MDA-MB-231 breast, -14.8% (active); in the experiment with RXF 393 renal, -36.8% (active); with SF-268 CNS it was 15.9%. Further, the growth in the experiment with SF-295 CNS is -23% (active); in the experiment on SF-539 CNS, 0.929% (active); in the experiment with UACC-257 melanoma, 2.98% (active); in the experiment on M14 melanoma, -42% (active).

As for `COc1ccc2c(c1)C1(C(=O)N2)C(C#N)=C(c2ccccc2)Nc2c1c(-c1ccccc1)nn2-c1ccccc1` (stereo not given), the growth with DU-145 prostate was 49.8%; in the experiment on K-562 leukemia it was 70.4%; in the experiment on MALME-3M melanoma, 63.8%; with MDA-MB-231 breast, 45.1%; with RXF 393 renal, 64.2%; with SF-268 CNS, 52.1%. The growth in the experiment with SF-295 CNS is 69.7%; in the experiment on SF-539 CNS, -3.82% (active); with UACC-257 melanoma, 87.9%; with M14 melanoma, 72.2%.

As to `N#Cc1nc(-c2ccccc2)oc1S(=O)(=O)NCC(c1ccc(Cl)cc1)N1CCCCC1` (stereo not given), the growth with DU-145 prostate was 84.4%; in the experiment on K-562 leukemia, 8.67% (active); with MALME-3M melanoma, 96.8%; in the experiment with MDA-MB-231 breast, 89.3%; in the experiment with RXF 393 renal, 101%; with SF-268 CNS it was 78%. The growth is 102% with SF-295 CNS, 87.5% in the experiment with SF-539 CNS, 88.1% with UACC-257 melanoma and 76.4% in the experiment with M14 melanoma.

As to `CC[C@H](Nc1ncnc2nc[nH]c12)c1nc2cccc(CC(=O)c3ccc(C(=O)NO)cc3)c2c(=O)n1-c1ccccc1`, the growth in the experiment with DU-145 prostate is 101%; with K-562 leukemia it was 85.9%; in the experiment on MALME-3M melanoma it was 56.2%; with MDA-MB-231 breast, 99.9%; in the experiment with RXF 393 renal, 83.5%; in the experiment with SF-268 CNS it was 83%. For the same compound, the growth is 97.9% in the experiment on SF-295 CNS, 78.5% in the experiment on SF-539 CNS, 53.5% in the experiment with UACC-257 melanoma and 92.5% in the experiment with M14 melanoma.

With `Fc1ccc(N/N=C/c2ccc(-n3cccn3)cc2)cc1`, the growth was 93.8% in the experiment with DU-145 prostate; 93.3% in the experiment with K-562 leukemia; 106% in the experiment on MALME-3M melanoma; 80.1% in the experiment on MDA-MB-231 breast; 105% in the experiment with RXF 393 renal; 81.3% in the experiment with SF-268 CNS. The growth in the experiment with SF-295 CNS was 87.6%; with SF-539 CNS, 100%; with UACC-257 melanoma it was 118%; with M14 melanoma it was 88.8%.

Take `CC(C)NS(=O)(=O)c1cccc(-c2ccc3c(=O)n(CCCN)c4c(c3c2)C(=O)c2ccccc2-4)c1`: the growth in the experiment on DU-145 prostate is 107%; with K-562 leukemia, 88.3%; in the experiment on MALME-3M melanoma, 118%; with MDA-MB-231 breast it was 108%; in the experiment on RXF 393 renal, 109%; in the experiment on SF-268 CNS, 98.2%. Further, the growth with SF-295 CNS was 104%; in the experiment on SF-539 CNS it was 104%; in the experiment on UACC-257 melanoma it was 110%; with M14 melanoma, 115%.
